The values below come from PubChem BioAssay AID1508621 (National Center for Advancing Translational Sciences (NCATS), 2021).

Results filed as inconclusive are left out. Entries that show only a call come without a potency. Calls of active or inactive are those of the source. Calls follow the shape of the dose curve; as a rule, active = well fitted inhibition curve with a large enough effect; inconclusive = small, poorly fitted or top-dose-only effect; inactive = no such curve, though single readings can be large or run the other way.
Potency is read from the fitted curve at half-maximal effect.

The assay is described as follows: Confirmatory qHTS for Identification of Small Molecule Inhibitors of Huntingtin Promoter Activity. Also: nearly all actives have a fitted effect of over 65% in size. Conditions: HEK293 HTT promoter firefly luciferase reporter, 24 h; series mostly up to 57.5 µM. The procedure, abridged: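 HEK293 luciferase reporter cells, 2,500/well, cultured 24 h, then exposed to compounds at up to 57.5 uM final for 24 h at 37C. Firefly luciferase luminescence read; normalized to vehicle (0%) and zero RLU (-100%).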
In general terms: qHTS replaces the single test concentration by a dilution series.
Regarding `CC(C)C[C@@H](C=O)NC(=O)[C@H](CC(C)C)NC(=O)[C@H](CC(C)C)NC(=O)OCc1ccccc1`, the Potency is 2.13 µM (active).

Regarding `CC(C)Oc1ccc(C(=O)N(Cc2ccco2)c2ccccn2)cc1`, the Potency entry is “inactive”.

With `CCCCC(=O)Nc1cccc(-c2nc3ccccc3s2)c1`, the Potency result was “inactive”.

With `CC(=O)N1CCCc2cc(S(=O)(=O)N3CCCC(C(=O)N4CCN(c5ccccc5)CC4)C3)ccc21` (stereo not drawn), the Potency was 9.53 µM (active).

Regarding `COc1cccc(CNC(=O)c2ccc3nc(N4CCCCC4)sc3c2)c1OC`, the Potency result is “inactive”.

For `CCOc1ccc(Nc2ncnc3c2nc2n3CCCCC2)cc1`, the Potency entry is “inactive”.

Take `O=C(Nc1nc2cccc(-c3ccc(CN4CCS(=O)(=O)CC4)cc3)n2n1)C1CC1`: the Potency entry was “inactive”.

For `Cc1ccc(C(=O)Nc2ccc(F)cc2)cc1S(=O)(=O)N1CCCCCC1`, the Potency result is “inactive”.

On to `O=c1cc(-c2ccccc2)oc2cc(O)cc(O)c12`, for which the Potency result was “inactive”.

For `O=C(O)c1cc(-n2c(/C=C\c3ccc(F)cc3)nc3ccccc3c2=O)ccc1Cl`, the Potency entry is “inactive”.

With `Cc1ccc(S(=O)(=O)n2nc(-c3ccco3)nc2NCc2ccccc2Cl)cc1`, the Potency result is “inactive”.

Regarding `COc1cccc(-c2cn3c(n2)sc2cc(C(=O)NCc4cccs4)ccc23)c1`, the Potency entry is “inactive”.

`Cc1ccc(NC(=O)c2ccc(C)c(S(=O)(=O)N3CCCCCC3)c2)cc1`: the Potency entry is “inactive”.

On to `CN(C)c1ccc(Nc2nc(N)n(C(=O)c3c(F)cccc3F)n2)cc1`, for which the Potency entry was “inactive”.

As for `Cc1cccc(CSc2cn(CC(=O)N3CCOCC3)c3ccccc23)c1`, the Potency result is “inactive”.

`O=C(CN(c1cccc(C(F)(F)F)c1)S(=O)(=O)c1ccccc1)Nc1cccc(Cl)c1`: the Potency is 26.9 µM (active).

Turning to `CC[C@@H]1C(=O)N(C)c2cnc(Nc3ccc(C(=O)NC4CCC(N5CCN(CC6CC6)CC5)CC4)cc3OC)nc2N1C(C)C` (stereo partly drawn), the Potency entry was “inactive”.

For the compound `Cc1ccccc1NC(=O)c1c(NC(=O)C(F)(F)F)sc2c1CCCCC2`, the Potency was 0.849 µM (active).

As for `Cc1ccc(CN2CCSc3ccc(C(=O)NCC(C)c4ccccc4)cc32)cc1` (stereo not drawn), the Potency entry is “inactive”.

Turning to `CCN(C(=O)CSc1nc(-c2ccccc2)no1)c1cccc(C)c1`, the Potency result was “inactive”.

For `O=C(NCc1ccccc1)c1cc2ccc3cccnc3c2[nH]1`, the Potency result is “inactive”.

With `O=C(CSc1ccc(-c2ccccn2)nn1)Nc1ccc(F)c(F)c1`, the Potency entry is “inactive”.

`O=C(NCCC1=CCCCC1)c1ccc2c(c1)N(Cc1cccc(Cl)c1)C(=O)c1ccccc1S2(=O)=O`: the Potency result was “inactive”.

In the case of `Cc1ccc(-n2ncc3c(N(CCO)Cc4ccccc4)ncnc32)cc1`, the Potency entry is “inactive”.

Turning to `COC[C@H](NC(=O)c1cnc(C)s1)C(=O)N[C@@H](COC)C(=O)N[C@@H](Cc1ccccc1)C(=O)[C@@]1(C)CO1`, the Potency was 0.301 µM (active).

Consider `CCN(CCCNC(=O)CSc1cc(=O)n(CC)c2ccccc12)c1ccccc1`, for which the Potency result is “inactive”.

As to `Cn1c(=O)n(C)c2cc(NS(=O)(=O)c3ccc(F)cc3)ccc21`, the Potency entry was “inactive”.

For the compound `CCOc1ccc(S(=O)(=O)N(C(C)=O)c2ccc3oc(C)c(C(=O)OC)c3c2)cc1`, the Potency is 4.78 µM (active).

For `CCOc1ccc(C2=C(C(=O)CC)Sc3nncn3N2C(=O)CC)cc1`, the Potency entry is “inactive”.

Regarding `CN(C)Cc1c(C(=O)NCCOc2ccc(C(=O)NO)cc2)oc2ccccc12`, the Potency result is “inactive”.

`Cc1ccc(C)c(N2CCN(C(=O)c3nn(C)c4c3CS(=O)(=O)c3ccccc3-4)CC2)c1`: the Potency was 23.9 µM (active).

Regarding `CC(C)c1ccc(Cc2cnc(NC(=O)c3ccc4c(c3)CC(c3ccccc3)OC4=O)s2)cc1` (stereo not drawn), the Potency is 3.79 µM (active).

Turning to `CC(C)c1ccc(NC(=O)C2CCN(c3nc(-c4ccc(C(C)C)cc4)no3)CC2)cc1`, the Potency was 0.0953 µM (active).

For the compound `Cc1oc(-c2cccc(Cl)c2)nc1CN1CCC(C(=O)NCCCN2CCN(c3ccc(F)cc3)CC2)CC1`, the Potency was 13.5 µM (active).

For `COc1ccc(C(C)n2c(C)c3c(C)nnc(C)c3c2C)cc1` (stereo not drawn), the Potency result was “inactive”.

As for `O=c1c(O)c(-c2ccc(O)cc2)oc2cc(O)cc(O)c12`, the Potency result is “inactive”.

`CCc1ccc(-n2c(SCC(=O)NC(C)CC)nc3n[nH]c(C)c3c2=N)cc1` (stereo not drawn): the Potency result was “inactive”.

In the case of `Cc1ccccc1OCC(=O)Nc1ccccc1C(=O)OCc1cc(=O)n2c(C)csc2n1`, the Potency entry was “inactive”.
